Rows were chosen to be rich in hits. Some 19% of all compounds tested hit in one or more screens of this group.
Pf growth 96h: inhibits malaria parasite growth, 96 h | P. falciparum luciferase reporter growth, 96 h | Potency, µM (series often up to 28.7 µM), usual class: inhibitors | hit rate 6.9% among 320,000
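P. falciparum expressing integrated firefly luciferase, in erythrocytes at 2% hematocrit, 0.05% parasitemia, incubated with compounds 96 h at 37 C, 5% CO2. Growth inhibition read as loss of luminescence; two-generation exposure targets delayed-death apicoplast inhibitors.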
Lassa entry inh: blocks Lassa virus binding to or entry into cells. Lassa virus pseudotype entry inhibition, cell reporter. hit rate 1.2% among 300,000. Potency, µM (titrated, usually from 37.9 µM), hits mostly inhibitors. AID 540256; calls by dose curve; tested in HEK293 cells; further: nearly all actives have a fitted effect of over 50% in size
Shiga inhibitor: Shiga toxin inhibition. hit rate 9.2% among 290,000. inhibition, % at 38.7 µM. AID 2315. Vero cells, Shiga toxin protein synthesis inhibition reporter; in the data active means inhibition mostly above about 28%, no sharp cut-off; inactive means mostly below about 43%
Pf growth 48h: inhibits P. falciparum growth in the first generation, 48 h; P. falciparum luciferase growth in erythrocytes, 48 h; Potency, µM (top dose mostly 28.7 µM), usual class: inhibitors; hit rate 5.9% among 310,000
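Here the parasites carry a stable luciferase gene and grow inside erythrocytes in Albumax-based RPMI medium with compound for one erythrocytic cycle. Activity is scored as loss of luminescent signal.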
Marburg entry inh: blocks Marburg virus binding to or entry into cells | Marburg virus pseudotyped entry inhibition, cell reporter | Potency, µM (doses to about 37.8 µM), actives largely listed as inhibitors | hit rate 1.8% among 300,000; calls by dose curve; tested in HEK293 cells
Cycloheximide cs: counter-screen for Shiga toxin inhibitors: cycloheximide protein synthesis inhibition. max response, %. cell reporter, cycloheximide protein synthesis inhibition counterscreen. hit rate 12% among 300,000; in the data active means max response mostly above about 13%, no sharp cut-off; inactive means mostly below about 14%; further: read at 38.3 µM for the half of the compounds with a filed dose
Large screens that a line does not name were inactive. Unless noted, the call rests on the fitted dose curve; in most records, active means well fitted inhibition curve with a large enough effect; inconclusive means small, poorly fitted or top-dose-only effect, or another doubt; inactive means no such curve, though single readings can be large or run the other way.

CCOC(=O)N1CCN(C(=O)CSc2nc3ccccc3c(=O)n2-c2ccccc2)CC1	Pf growth 96h inconclusive, Lassa entry inh 8.91µM, Pf growth 48h inconclusive
Cc1ccc(CNC(=O)c2ccc(-c3nc(CS(=O)c4ccccc4)c(C)o3)cc2)cc1 (stereo not drawn)	none (no result: Pf growth 96h, Shiga inhibitor, Pf growth 48h, Marburg entry inh, Cycloheximide cs)
c1ccc(-c2nnc(SCc3cn4ccsc4n3)o2)cc1	Shiga inhibitor 92.8, Cycloheximide cs 30.1
Cc1ccccc1C(=O)Nc1ccc(N2CCN(C)CC2)nc1	Cycloheximide cs 22
CCc1ccc(NC(=O)c2cc(C)no2)cc1	Shiga inhibitor 70, Marburg entry inh inconclusive, Cycloheximide cs 47
CCC1CCCCN1S(=O)(=O)c1c(C)n(C)c(=O)n(C)c1=O (stereo not drawn)	none (no result: Shiga inhibitor, Cycloheximide cs)
CN1CCN(c2ccccc2NC(=O)c2ccc(N3CCCC3)c([N+](=O)[O-])c2)CC1	Lassa entry inh inconclusive, Pf growth 48h inconclusive, Marburg entry inh inconclusive
Cc1cc(N2CCCCC2)c(F)cc1[N+](=O)[O-]	none
COc1cc2nncc(SC)c2cc1OC	Marburg entry inh inconclusive (no result: Pf growth 96h, Shiga inhibitor, Pf growth 48h, Cycloheximide cs)
CC(=O)Nc1ccc(C(=O)N/N=C/c2cccnc2)cc1	Pf growth 96h 3.7µM
Cc1nc2ccc(NC(=S)NC(C)C)cc2nc1C	Pf growth 96h inconclusive, Marburg entry inh inconclusive, Cycloheximide cs 20
COc1ccc(CN2CCN(S(=O)(=O)c3ccc(F)cc3)CC2)c(OC)c1OC	none (no result: Pf growth 96h, Pf growth 48h)
COc1ccc(N=Nc2c(C)n[nH]c2C)cc1	Shiga inhibitor 119, Cycloheximide cs 29
COc1ccc(NC(=O)CN(C)C(=O)c2cccc(S(=O)(=O)N3CCCc4ccccc43)c2)cc1	Pf growth 96h inconclusive, Pf growth 48h 13.1µM, Marburg entry inh inconclusive (no result: Shiga inhibitor, Cycloheximide cs)
CC(NC(=O)c1ccco1)c1nc(-c2ccc(C(C)(C)C)cc2)no1 (stereo not drawn)	Pf growth 96h inconclusive, Shiga inhibitor 49.0, Marburg entry inh inconclusive
CCOc1cc2c(cc1OCC)-n1cccc1C(c1ccccc1OC)NC2 (stereo not drawn)	Pf growth 48h 10.4µM, Marburg entry inh inconclusive
CCOc1cc2c(cc1OCC)-n1cccc1C(c1ccc(F)c(OC)c1)NC2 (stereo not drawn)	Pf growth 48h 10.4µM (no result: Lassa entry inh, Marburg entry inh)
Cc1ccc(S(=O)(=O)NCCCCCC(=O)NCCc2ccccc2)cc1	none (no result: Lassa entry inh, Marburg entry inh)
CCOC(=O)c1ccc(N2C(=O)CC(N3CCN(Cc4ccccc4)CC3)C2=O)cc1 (stereo not drawn)	none (no result: Pf growth 96h)
CO[C@H]1C[C@@H]2CC[C@@H](C)[C@@](O)(O2)C(=O)C(=O)N2CCCC[C@H]2C(=O)OC([C@H](C)C[C@@H]2CC[C@@H](O)[C@H](OC)C2)CC(=O)[C@H](C)/C=C(\C)[C@@H](O)[C@@H](OC)C(=O)[C@H](C)C[C@H](C)/C=C/C=C/C=C/1C (stereo partly drawn)	none (no result: Pf growth 96h, Lassa entry inh, Pf growth 48h, Marburg entry inh)
O=C(O)CCC(=O)N1N=C(c2ccc(Br)cc2)CC1c1ccc(Br)cc1 (stereo not drawn)	Pf growth 96h inconclusive
COC(=O)c1c(C)oc(C)c1S(=O)(=O)NC(c1ccccc1)c1ccccc1	Pf growth 96h inconclusive, Pf growth 48h inconclusive
CC1(C)C(N(O)C(=O)Nc2ccc(Cl)cc2)N(c2ccc(Cl)cc2)C(=O)N1CC(=O)NN (stereo not drawn)	Pf growth 96h 10µM, Marburg entry inh inconclusive (no result: Pf growth 48h)
O=C1N/C(=N/N=C/c2ccco2)SC1Cc1ccccc1 (stereo not drawn)	Pf growth 48h inconclusive (no result: Lassa entry inh, Marburg entry inh)
COc1cc(-c2cc(C(=O)N(C)Cc3ccccc3)c3ccccc3n2)cc(OC)c1OC	Pf growth 96h inconclusive, Lassa entry inh inconclusive, Pf growth 48h 13.1µM, Marburg entry inh inconclusive
COc1ccc(/C=N/N2CCOCC2)cc1Cn1cc([N+](=O)[O-])cn1	Lassa entry inh inconclusive, Cycloheximide cs 15.1
CCOC(=O)c1c(NC(=O)CSc2nc3cc(Cl)ccc3c(=O)n2Cc2ccco2)sc(C(=O)N(C)C)c1C	Pf growth 96h 4.15µM, Lassa entry inh inconclusive, Pf growth 48h 5.86µM, Marburg entry inh inconclusive
Cc1cc(C(=O)Nc2ccc(F)c(Cl)c2)on1	Pf growth 48h inconclusive, Cycloheximide cs 19
CCOCCCNC(=O)CCNS(=O)(=O)c1ccc(C)cc1	Pf growth 96h 9.28µM
CCCCCCCC(=O)Nc1ccc(S(=O)(=O)Nc2nccs2)cc1	Marburg entry inh inconclusive
COc1ccc(C(=O)CNc2ccccc2CO)cc1	Lassa entry inh inconclusive, Shiga inhibitor 111, Marburg entry inh inconclusive, Cycloheximide cs 42
COc1ccc(CC(=O)NCCc2cnc[nH]2)cc1	none (no result: Lassa entry inh, Marburg entry inh)
Cc1ccccc1NC(=O)C(=O)NNC(=O)COc1ccc2ccccc2c1	Pf growth 96h inconclusive
CCOc1ccccc1-n1c(SCC(=O)Nc2ccccc2C(=O)O)nc2ccccc2c1=O	Shiga inhibitor 35.0, Pf growth 48h inconclusive, Marburg entry inh inconclusive, Cycloheximide cs 35.5
O=C(O)c1cccc(NCc2ccncc2)c1	none (no result: Lassa entry inh, Pf growth 48h)
CC(=O)Nc1sc(/C(C#N)=C/c2ccc(Cl)c(Cl)c2)nc1-c1ccc(C)cc1	none
